Activity calls are given as the source filed them. Unless noted, how the calls were made is not given here.
Assays:
[1] = compounds binding Alexa647 anti-His antibody – biochemical, small-molecule microarray, 635 nm fluorescence, artefact control for SMM control protein annotation, primary screen (AID 1128); conditions: higher = more signal;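 further: score merges feature fluorescence with signal-to-noise for each printed compound spot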
[2] = tested on: Human papillomavirus type 1a E7 protein (residues 1-88); assay: HPV1a E7 small-molecule binders, primary screen, biochemical, small-molecule microarray, residues 1-88, 635 nm (AID 1129); conditions: small-molecule microarray binding, fluorescence 635 nm; higher = more signal
[3] = target: Focal adhesion kinase 1 (Homo sapiens) (UniProt Q05397); assay: PTK2 protein binding on printed compound slides – biochemical, small-molecule microarray, 635/667 nm fluorescence, BSA, DTT, primary screen (AID 1130); conditions: 635 nm fluorescence, higher = more signal;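 further: composite of spot emission at 667 nm and signal to noise over triplicate slides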
Sequence of Focal adhesion kinase 1 (Homo sapiens) (Q05397 whole entry, looked up): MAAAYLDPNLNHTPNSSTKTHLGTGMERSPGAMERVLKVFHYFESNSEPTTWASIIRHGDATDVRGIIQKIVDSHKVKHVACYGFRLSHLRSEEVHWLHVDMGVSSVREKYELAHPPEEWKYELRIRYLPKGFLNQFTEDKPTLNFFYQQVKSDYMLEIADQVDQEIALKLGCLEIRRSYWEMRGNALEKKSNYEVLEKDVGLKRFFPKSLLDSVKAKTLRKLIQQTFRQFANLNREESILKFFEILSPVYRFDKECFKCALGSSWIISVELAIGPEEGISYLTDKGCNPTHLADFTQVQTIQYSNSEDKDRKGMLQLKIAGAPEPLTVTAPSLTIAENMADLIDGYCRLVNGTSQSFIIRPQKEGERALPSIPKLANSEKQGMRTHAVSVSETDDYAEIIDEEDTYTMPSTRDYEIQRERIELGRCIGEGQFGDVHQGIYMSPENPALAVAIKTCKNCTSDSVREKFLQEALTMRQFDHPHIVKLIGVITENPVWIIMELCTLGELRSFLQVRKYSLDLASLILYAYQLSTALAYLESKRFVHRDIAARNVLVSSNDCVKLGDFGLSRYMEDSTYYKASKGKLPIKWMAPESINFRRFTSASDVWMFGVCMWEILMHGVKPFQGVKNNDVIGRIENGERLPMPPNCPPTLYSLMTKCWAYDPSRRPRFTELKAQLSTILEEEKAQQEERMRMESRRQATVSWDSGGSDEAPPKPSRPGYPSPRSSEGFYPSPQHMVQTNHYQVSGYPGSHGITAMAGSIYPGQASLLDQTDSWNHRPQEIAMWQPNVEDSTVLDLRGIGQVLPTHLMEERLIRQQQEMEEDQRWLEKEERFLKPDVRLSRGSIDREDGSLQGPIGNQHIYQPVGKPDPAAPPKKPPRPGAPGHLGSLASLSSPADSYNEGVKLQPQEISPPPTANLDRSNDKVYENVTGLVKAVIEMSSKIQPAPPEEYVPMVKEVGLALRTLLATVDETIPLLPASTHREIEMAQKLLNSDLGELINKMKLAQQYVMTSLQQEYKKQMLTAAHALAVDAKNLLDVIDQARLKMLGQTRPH

[4] = tested on: Fibrinogen (Alexa647-labelled); assay: Alexa647-fibrinogen binding to printed small molecules – biochemical, small-molecule microarray, 635/667 nm fluorescence, artefact control for SMM control-protein annotation, profiling panel (AID 1131); conditions: fibrinogen-A647 binding fluorescence, higher = more signal;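 further: z-score merges 667 nm fluorescence with per-spot signal-to-noise over triplicate slides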
[5] = target: Follistatin (Homo sapiens) (UniProt P19883); assay: FST protein binding to printed compounds – biochemical, small-molecule microarray, 635/667 nm fluorescence, primary screen (AID 1132); conditions: 635 nm fluorescence, higher = more signal
Sequence of Follistatin (Homo sapiens) (P19883 whole entry, looked up): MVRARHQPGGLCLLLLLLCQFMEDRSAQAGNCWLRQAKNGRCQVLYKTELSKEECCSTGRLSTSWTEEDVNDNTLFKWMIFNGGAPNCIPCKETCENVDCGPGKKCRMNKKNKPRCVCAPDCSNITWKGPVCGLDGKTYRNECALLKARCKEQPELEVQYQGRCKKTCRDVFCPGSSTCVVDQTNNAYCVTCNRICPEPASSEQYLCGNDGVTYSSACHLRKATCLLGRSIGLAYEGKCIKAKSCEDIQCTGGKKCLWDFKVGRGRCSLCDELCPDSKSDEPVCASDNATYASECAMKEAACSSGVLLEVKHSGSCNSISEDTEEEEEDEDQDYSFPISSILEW

[6] = target: Fibroblast growth factor 2 (Homo sapiens) (UniProt P09038); assay: basic fibroblast growth factor binding to printed compounds – biochemical, small-molecule microarray, 635/667 nm fluorescence, primary screen (AID 1133); conditions: FGF2, fluorescence 635/667, higher = more signal
Sequence of Fibroblast growth factor 2 (Homo sapiens) (P09038 whole entry, looked up): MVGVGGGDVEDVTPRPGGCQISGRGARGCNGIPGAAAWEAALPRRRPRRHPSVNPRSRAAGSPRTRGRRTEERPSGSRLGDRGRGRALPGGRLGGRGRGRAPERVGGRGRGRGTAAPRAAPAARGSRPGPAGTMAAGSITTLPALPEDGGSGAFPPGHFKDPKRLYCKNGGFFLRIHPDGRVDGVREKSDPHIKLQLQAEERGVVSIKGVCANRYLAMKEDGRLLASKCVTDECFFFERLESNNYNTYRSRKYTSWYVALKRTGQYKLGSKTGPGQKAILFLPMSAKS

[7] = JC-1 mitochondrial potential readout, lung cancer cells – cell-based, A549, JC-1 fluorescence, basal, 24 h, 100 nL, profiling panel (AID 1138); conditions: higher = more signal;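 further: A549 lung adenocarcinoma cells under basal conditions with no added stimulus; test concentration not given here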
Lefty1 = Lefty1 protein binding to printed compounds – biochemical, small-molecule microarray, 635/667 nm fluorescence, primary screen (AID 1139); conditions: fluorescence 635/667, higher = more signal
[8] = tested on: wheat germ agglutinin (Triticum aestivum), Alexa647-labelled; assay: Alexa647-WGA lectin binding to printed small molecules – biochemical, small-molecule microarray, 635/667 nm fluorescence, artefact control for SMM control-protein annotation, profiling panel (AID 1140); conditions: WGA-A647 binding, 635 nm fluorescence, higher = more signal;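 further: score merges 667 nm feature emission with signal to noise over triplicate slides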
[9] = target: Luciferin 4-monooxygenase (Photinus pyralis) (UniProt P08659); assay: inhibition of purified Photinus pyralis luciferase – biochemical, luminescence, purified enzyme, 2006 set, primary screen (AID 1141); conditions: purified firefly luciferase, SteadyGlo luminescence, 30 min; higher = more signal, called active from +8 up or from −8 down;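 further: cell-free assay with purified firefly luciferase at 100 ng per well in PBS; test concentration not given here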
Sequence of Luciferin 4-monooxygenase (Photinus pyralis) (P08659 whole entry, looked up): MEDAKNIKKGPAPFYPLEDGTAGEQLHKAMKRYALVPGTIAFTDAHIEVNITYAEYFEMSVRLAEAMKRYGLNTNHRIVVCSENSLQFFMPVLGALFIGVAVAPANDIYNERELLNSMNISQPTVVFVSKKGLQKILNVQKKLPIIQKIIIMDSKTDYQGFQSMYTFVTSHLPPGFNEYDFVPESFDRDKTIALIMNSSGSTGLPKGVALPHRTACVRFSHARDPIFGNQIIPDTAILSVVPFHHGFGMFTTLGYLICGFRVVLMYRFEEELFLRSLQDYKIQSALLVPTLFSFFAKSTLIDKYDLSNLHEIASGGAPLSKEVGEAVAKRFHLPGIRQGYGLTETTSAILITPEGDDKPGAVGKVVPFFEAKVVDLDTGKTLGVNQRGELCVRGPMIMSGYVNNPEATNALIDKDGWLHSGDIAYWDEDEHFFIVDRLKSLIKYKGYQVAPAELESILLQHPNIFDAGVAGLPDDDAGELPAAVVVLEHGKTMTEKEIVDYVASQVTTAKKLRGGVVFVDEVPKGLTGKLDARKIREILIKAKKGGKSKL

[10] = tested on: Wnt5a (protein binding on small-molecule microarray); assay: small molecules binding Wnt5a protein – biophysical, small-molecule microarray, 635/667 nm fluorescence, primary screen (AID 1142); conditions: 635 nm fluorescence, higher = more signal;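 further: fluorescence read at 667 nm with signal to noise per printed feature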
[11] = ATP-based viability of Huh7 replicon cells – cell-based, CellTiter-Glo luminescence, basal, 48 h, cytotoxicity control for HCV replication inhibitor project, primary screen (AID 1143); conditions: higher = more signal, called active from +8 up or from −8 down;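 further: Huh7 hepatoma cells carrying a hepatitis C replication reporter with no stimulus; test concentration not given here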
[12] = Pseudomonas biofilm growth suppression – PAO1 strain, BacTiter-Glo luminescence, LB-PBS, primary screen (AID 1144); conditions: P. aeruginosa PAO1 biofilm, 12 h, higher = more signal
[13] = basal CRE-LacZ reporter activity in PC12 – cell-based, unstimulated, primary screen (AID 1145); conditions: no forskolin, luminescence, 4.5 h, higher = more signal, called active from +8 up or from −8 down
[14] = forskolin-driven CRE-LacZ activity in PC12 – cell-based, CRE-LacZ reporter, forskolin-stimulated, primary screen (AID 1146); conditions: luminescence, 4.5 h, higher = more signal, called active from +8 up or from −8 down;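 further: PC12 cells with 6xCRE LacZ reporter stimulated by forskolin 10 µM; beta-galactosidase reporter signal reflecting CREB driven transcription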
[15] = target: Streptavidin (Streptomyces avidinii) (UniProt P22629); assay: compounds binding control protein streptavidin – biophysical, small-molecule microarray, 635/667 nm fluorescence, artefact control for SMM compound annotation, primary screen (AID 1147); conditions: higher = more signal;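 further: signal reflects streptavidin binding to arrayed compounds as a control protein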
Sequence of Streptavidin (Streptomyces avidinii) (P22629 whole entry, looked up): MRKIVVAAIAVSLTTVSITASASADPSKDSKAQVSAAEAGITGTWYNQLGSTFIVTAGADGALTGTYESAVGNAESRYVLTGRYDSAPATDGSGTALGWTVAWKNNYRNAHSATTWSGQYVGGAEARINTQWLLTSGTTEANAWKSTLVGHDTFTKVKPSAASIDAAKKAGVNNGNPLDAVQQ

[16] = probe aInhba binding on compound microarray – biochemical, small-molecule microarray, 635/667 nm fluorescence, primary screen (AID 1148); conditions: higher = more signal;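 further: score merges 667nm spot fluorescence with signal-to-noise for antibody binding to printed compounds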
Torsin-1A (Homo sapiens) [17] = target: Torsin-1A (Homo sapiens) (UniProt O14656); assay: TOR1A wild-type binding on microarray – cell lysate, small-molecule microarray, lysate, 635/667 nm, primary screen (AID 1149); conditions: COS7 hTOR1A-WT lysate, 635 nm fluorescence, higher = more signal
Sequence of Torsin-1A (Homo sapiens) (O14656 whole entry, looked up): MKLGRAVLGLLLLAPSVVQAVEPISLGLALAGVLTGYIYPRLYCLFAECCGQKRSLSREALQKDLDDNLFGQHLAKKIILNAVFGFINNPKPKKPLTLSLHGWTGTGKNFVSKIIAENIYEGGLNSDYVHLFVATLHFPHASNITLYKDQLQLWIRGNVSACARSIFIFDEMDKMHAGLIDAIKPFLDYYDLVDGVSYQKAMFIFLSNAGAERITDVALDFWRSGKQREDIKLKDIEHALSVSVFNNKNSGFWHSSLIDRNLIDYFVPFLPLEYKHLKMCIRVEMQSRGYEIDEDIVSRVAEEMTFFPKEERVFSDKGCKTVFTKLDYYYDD

Torsin-1A (Homo sapiens) [18] = target: Torsin-1A (Homo sapiens) (UniProt O14656); assay: torsin A mutant lysate binding on microarrays – cell lysate, small-molecule microarray, COS7 lysate, 635/667 nm fluorescence, primary screen (AID 1150); conditions: COS7 hTOR1A mutant lysate, 635 nm fluorescence, higher = more signal;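 further: score pools 667 nm emission and signal to noise measuring lysate protein binding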
[19] = tested on: Sonic hedgehog protein (Shh); assay: Sonic hedgehog microarray binding compounds – biochemical, small-molecule microarray, 635/667 nm fluorescence, primary screen (AID 1151); conditions: 635 nm fluorescence, higher = more signal;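 further: Shh protein binding to compounds spotted on small-molecule microarray slides; score combines spot fluorescence intensity with signal-to-noise across triplicate slides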

Row | SMILES | composite z-score [1] | composite z-score [2] | composite z-score [3] | composite z-score [4] | composite z-score [5] | composite z-score [6] | z-score [7] | composite z-score (Lefty1) | composite z-score [8] | z-score [9] | composite z-score [10] | z-score [11] | z-score [12] | z-score [13] | z-score [14] | composite z-score [15] | composite z-score [16] | composite z-score (Torsin-1A (Homo sapiens) [17]) | composite z-score (Torsin-1A (Homo sapiens) [18]) | composite z-score [19]
1 | COC(=O)[C@@]1(Cc2ccc(OC)cc2)[C@H]2c3cc(C(=O)N4CCCC4)n(Cc4ccccc4)c3C[C@H]2CN1C(=O)c1ccccc1 | 3 | 1.25 | 1.32 | 1 | 0.506 | -0.368 | 0.581 | -0.292 | 1.1 | 2.01 (inactive) | 2.34 | -2.68 (inactive) | 0.888 (inactive) | 0.194 (inactive) | -0.754 (inactive) | 2.04 | 1.76 | -0.0218 | 0.107 | -0.442
2 | [N-]=[N+]=Nc1ccccc1[C@H]1OC(c2ccc(OCCCO)cc2)=N[C@@]1(Cc1ccccc1)C(=O)O | 0.864 | 1.25 | 0.345 | 1.04 | 1.17 | 0.284 | 0.384 | 0.708 | 0.611 | -9.33 (active) | 0.0316 | -1.1 (inactive) | -0.0839 (inactive) | -0.0249 (inactive) | -1.38 (inactive) | 0.365 | 0.0342 | 0.395 | 0.306 | 1.07
3 | C#CCNC(=O)[C@H](Cc1ccccc1)NC(=O)CCC(=O)O | -1.08 | -0.912 | -0.318 | -1.74 | -1.69 | -0.246 | -0.68 | -0.804 | -1.19 | 0.0223 (inactive) | -0.0994 | 0.0187 (inactive) | 0.743 (inactive) | 0.656 (inactive) | 0.301 (inactive) | -0.869 | -0.146 | 0.119 | 0.544 | -0.192
4 | COC(=O)[C@@]1(Cc2ccc(F)cc2)[C@H]2c3cc(C(=O)N(C)C)n(Cc4nc5ccccc5[nH]4)c3C[C@H]2CN1C(=O)c1ccccc1 | 1.11 | 1.28 | 0.187 | 0.843 | 0.526 | -0.634 | -0.0117 | -0.0816 | 0.488 | -0.625 (inactive) | 0.507 | -0.574 (inactive) | 0.528 (inactive) | 1.53 (inactive) | 0.678 (inactive) | 0.711 | 0.348 | -0.806 | 0.484 | -0.586
5 | C=CCOC(=O)[C@@H]1[C@H]2C(=O)O[C@H](c3ccccc3)[C@H](c3ccccc3)N2[C@H](c2ccc(OCCOC(=O)[C@@H]3C[C@@H]4C(=O)N[C@@H](CCCC[N+](C)(C)C)C(=O)N4[C@@H]3c3cccc(OCCO)c3)cc2)[C@@]12C(=O)Nc1ccc(I)cc12 | 1.13 | 1.17 | 1.15 | 0.531 | 1.41 | 1.79 | -1.2 | 1.64 | 0.347 | -1.82 (inactive) | 0.596 | -2.13 (inactive) | -1.22 (inactive) | 0.0084 (inactive) | 1.83 (inactive) | 0.337 | -0.122 | 0.993 | 1.15 | 1.99
6 | COCCOC(=O)N1C(=O)[C@@]2(c3cc(C#Cc4ccc(OC)cc4)ccc31)[C@H](C(=O)N1CCCCCCC1)[C@H]1C(=O)O[C@H](c3ccccc3)[C@H](c3ccccc3)N1[C@@H]2c1ccc(OCCO)cc1 | 0.885 | 0.94 | 0.409 | 0.905 | 1.58 | 2.1 | -0.951 | 1.36 | 1.32 | -2.56 (inactive) | 0.812 | -4.68 (inactive) | -1.97 (inactive) | 0.0857 (inactive) | -0.66 (inactive) | 1.67 | 1.82 | 1.12 | 1.06 | 2.15
7 | CN(C)CCCNC(=O)[C@@]1(c2ccc([N+](=O)[O-])cc2)CC(=O)N(C2CCCCC2)[C@@H]1c1ccc(CO)cc1I | 1.48 | 1.23 | 0.634 | 0.62 | 0.336 | 0.225 | -2.36 | 0.0773 | 0.701 | -0.907 (inactive) | -0.107 | -5.87 (inactive) | 0.262 (inactive) | 0.378 (inactive) | 0.519 (inactive) | 0.71 | -0.016 | 0.343 | 0.306 | 0.279
8 | COCCOC(=O)N1C(=O)[C@@]2(c3cc(C#Cc4ccc(OC)cc4)ccc31)[C@H](c1ccccc1OCCO)N1[C@H](c3ccccc3)[C@H](c3ccccc3)OC(=O)[C@H]1[C@@H]2C(=O)N1CCN(c2ncccn2)CC1 | 2.12 | 1.18 | 0.863 | -0.134 | 0.803 | 0.404 | -1.18 | 0.361 | 0.816 | -1.1 (inactive) | 0.418 | -0.915 (inactive) | -0.418 (inactive) | -0.199 (inactive) | 0.298 (inactive) | 0.226 | -0.0405 | 0.617 | 0.374 | 1.05
9 | COc1cc2c(cc1OC)CN(C(=O)[C@H]1[C@@H]3C(=O)O[C@@H](c4ccccc4)[C@@H](c4ccccc4)N3[C@@H](c3ccc(O)cc3)[C@]13C(=O)Nc1ccc(C#CC4=CCCCC4)cc13)CC2 | 2.11 | 1.19 | -0.0164 | 0.666 | 1.22 | 0.86 | 0.0961 | 1.2 | 1.12 | -1.1 (inactive) | 0.657 | -2.62 (inactive) | -0.693 (inactive) | -0.375 (inactive) | -0.267 (inactive) | 1.45 | 0.288 | 0.302 | 0.454 | 1.07
10 | OC([C@@H]1CC(c2ccccc2)=NO1)[C@H]1CC(c2ccccc2)=NO1 (stereo not given in full) | 0.176 | -0.236 | -0.141 | 0.0985 | 0.0914 | 0.128 | -0.0913 | 0.484 | -0.259 | -1.46 (inactive) | 0.0286 | -0.263 (inactive) | -0.00202 (inactive) | 2.31 (inactive) | -0.487 (inactive) | 0.133 | 0.027 | 0.0801 | -0.174 | 0.394
